# Test results reported in PubChem BioAssay (EPA / NIEHS).
# Inconclusive results are not listed. The source made the active and inactive calls. How the source made its calls, unless noted: active means hit-call score of the fitted dose curve at least 0.9, where 1 is the maximum; inactive means score below 0.9.
# Columns and labels:
# [1] = target: Bile acid receptor (Homo sapiens) (UniProt Q96RI1); assay: ATG_FXR_TRANS: Attagene TRANS-FACTORIAL HepG2 Assay for Farnesoid X Receptor (FXR) (AID 2282979; active means hit-call score of the fitted dose curve at least 0.9, where 1 is the maximum;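 further: hits raise reporter mRNA above DMSO so AC50 marks FXR activation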); conditions: HepG2 Attagene TRANS FXR-GAL4 reporter transcription
# Method in brief: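 Chimeric FXR-GAL4 activity in transiently transfected human HepG2 liver cells is scored as induction of reporter mRNA after 24 h of dosing. Detection uses RT-PCR with fluorescent labelling and capillary electrophoresis, with DMSO serving as baseline.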
# [2] = target: Oxysterols receptor LXR-beta (Homo sapiens) (UniProt P55055); assay: ATG_LXRb_TRANS: Attagene TRANS-FACTORIAL HepG2 Assay for human Liver X Receptor beta (LXRb) (AID 2282981; active means hit-call score of the fitted dose curve at least 0.9, where 1 is the maximum); conditions: HepG2 Attagene TRANS GAL4-LXRb reporter, mRNA
# Method in brief: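 Transient transfection HepG2 (multiplexed RTUs, GAL4-UAS); NR-Gal4 chimera; 24 h exposure; RNA → RT-PCR → 6-FAM primer extension → HpaI → CE; increase vs DMSO.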
# [3] = target: Hepatocyte nuclear factor 4-alpha (Homo sapiens) (UniProt P41235); assay: ATG_HNF4a_TRANS: Attagene TRANS-FACTORIAL HepG2 Assay for human Hepatocyte Nuclear Factor 4 alpha (HNF4a) (AID 2282982; active means hit-call score of the fitted dose curve at least 0.9, where 1 is the maximum); conditions: HepG2 HNF4a transactivation reporter, mRNA readout
# Method in brief: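 Readout is fluorescent reporter-transcript fragments resolved by capillary electrophoresis after RT-PCR from HepG2 cells dosed for 24 h. Cells carried transfected GAL4-UAS reporter constructs measuring exogenous NR-GAL4 chimera activity; DMSO served as baseline.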
# [4] = ATG_M_32_TRANS: Attagene TRANS-FACTORIAL HepG2 Assay for M32 Transcription Factor (Internal Marker) (AID 2282984; active means hit-call score of the fitted dose curve at least 0.9, where 1 is the maximum;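 further: transcript level of a background control reporter unit measured by RT-PCR and capillary electrophoresis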); conditions: HepG2 Attagene TRANS M32 internal marker reporter
# Method in brief: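 Measures reporter mRNA induction in human HepG2 liver cells after 24 h chemical treatment. Transcripts from transiently transfected GAL4-UAS reporter units are amplified, fluorescently labelled and sized by capillary electrophoresis; gain of signal relative to DMSO.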
# [5] = target: Transcriptional activator Myb (Homo sapiens) (UniProt P10242); assay: ATG_Myb_CIS: Attagene CIS-FACTORIAL HepG2 Assay for human Myeloblastosis (Myb) Proto-Oncogene Transcription Factor (AID 2282986); conditions: HepG2 Attagene CIS-FACTORIAL Myb reporter transcription; actives raise or lower the signal
# Method in brief: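 HepG2, transient MRTU transfection (cis-element promoters, endogenous TF activity), 24 h compound exposure. Readout: reporter mRNA via RT-PCR, 6-FAM labeling, HpaI digest, capillary electrophoresis. Gain/loss fit vs DMSO.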
# [6] = target: Nuclear respiratory factor 1 (Homo sapiens) (UniProt Q16656); assay: ATG_NRF1_CIS: Attagene CIS-FACTORIAL HepG2 Assay for human Nuclear Respiratory Factor 1 (NRF1) Orphan Gene (AID 2282987); conditions: HepG2 NRF1 cis-element reporter, Attagene multiplex; actives raise or lower the signal
# Method in brief: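 Endogenous NRF1-driven reporter transcription measured in transiently transfected human HepG2 liver cells. Readout: reporter mRNA by RT-PCR and capillary electrophoresis with fluorescence detection, 24 h post-dosing. Gain or loss of signal fitted relative to DMSO baseline.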
# [7] = ATG_NFI_CIS: Attagene CIS-FACTORIAL HepG2 Assay for human Nuclear Factor I (NFI) (AID 2282989); conditions: HepG2 cis-regulatory reporter, NFI response element transcription; actives raise or lower the signal
# Method in brief: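 Endogenous TF activity in HepG2 cells transiently transfected with cis-element-driven multiplexed reporter units, read 24 h after dosing. Reporter mRNA quantified by RT-PCR, 6-FAM labelling, HpaI digestion and capillary electrophoresis; bidirectional fit versus DMSO.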
# [8] = target: Myc proto-oncogene protein (Homo sapiens) (UniProt P01106); assay: ATG_Myc_CIS: Attagene CIS-FACTORIAL HepG2 Assay for human Myelocytomatosis (Myc) Proto-Oncogene Transcription Factor (AID 2282990); conditions: HepG2, Attagene cis-reporter transcription factor activity; actives raise or lower the signal
# Method in brief: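 HepG2, transient MRTU transfection (cis promoters, endogenous TFs); 24 h dosing; TriZol RNA → oligo(dT) RT → PCR → 6-FAM primer extension → HpaI cut → CE. Bidirectional fit vs DMSO.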
# [9] = ATG_NRF2_ARE_CIS: Attagene CIS-FACTORIAL HepG2 Assay for human Nuclear Factor Erythroid 2 Related Factor 2 (NFR2) response to Antioxidant Response Elements (ARE) (AID 2282992); conditions: HepG2 Attagene ARE/NRF2 reporter, transcription factor activity; actives raise or lower the signal
# Method in brief: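 Multiplexed reporter mRNA profiling in HepG2 after a 24 h chemical exposure. Curves fitted in both directions relative to DMSO negative control.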
# [10] = ATG_Oct_MLP_CIS: Attagene CIS-FACTORIAL HepG2 Assay for human Octamer-Binding Transcription Factor (Oct) (AID 2282993); conditions: HepG2 Attagene cis-factorial Oct reporter, mRNA; actives raise or lower the signal
# Method in brief: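 HepG2 cells transiently transfected with cis-element-driven reporter transcription units (endogenous TF activity); 24 h compound exposure. Reporter mRNA quantified by RT-PCR, 6-FAM labelling, HpaI digestion and capillary electrophoresis; bidirectional fit versus DMSO baseline.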
# [11] = target: Cellular tumor antigen p53 (Homo sapiens) (UniProt P04637); assay: ATG_p53_CIS: Attagene CIS-FACTORIAL HepG2 Assay for human p53 Transcription Factor (AID 2282994); conditions: HepG2 p53 cis-element reporter, Attagene mRNA; actives raise or lower the signal
# Method in brief: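 Multiplexed reporter mRNA assay in human HepG2 liver cells; cis-regulated units report endogenous factor activity. Values come from bidirectional curve fitting against DMSO negative control after 24 h treatment.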
# [12] = target: Glucocorticoid receptor (Homo sapiens) (UniProt P04150); assay: ATG_GR_TRANS: Attagene TRANS-FACTORIAL HepG2 Assay for human Glucocorticoid Receptor (GR) (AID 2282978; active means hit-call score of the fitted dose curve at least 0.9, where 1 is the maximum;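 further: activators score as hits since higher reporter transcript over DMSO is fitted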); conditions: HepG2 Attagene TRANS GR reporter, mRNA transcription
# Method in brief: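 Transient MRTU transfection of HepG2 (GAL4-UAS reporters, exogenous NR-GAL4 chimeras), 24 h dosing. Readout: reporter transcript via RT-PCR + capillary electrophoresis fluorescence. Positive direction vs DMSO baseline.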
# [13] = target: Nuclear receptor subfamily 4 group A member 2 (Homo sapiens) (UniProt P43354); assay: ATG_NURR1_TRANS: Attagene TRANS-FACTORIAL HepG2 Assay for human Nuclear Receptor Related Protein 1 (NURR1) (AID 2282985; active means hit-call score of the fitted dose curve at least 0.9, where 1 is the maximum); conditions: HepG2 Attagene TRANS reporter, mRNA readout
# Method in brief: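 Transient transfection of HepG2, human liver cells, with multiple GAL4-UAS reporter transcription units. Cells dosed 24 h, RNA isolated, reverse-transcribed, PCR-amplified, FAM-labelled, HpaI-digested, sized by capillary electrophoresis. DMSO served as negative control.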
# [14] = ATG_NF_kB_CIS: Attagene CIS-FACTORIAL HepG2 Assay for human Nuclear Factor Kappa B (NF-kB) (AID 2282991); conditions: HepG2 Attagene cis-factorial NF-kB reporter mRNA; actives raise or lower the signal
# Method in brief: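 Read-out: reporter transcript levels quantified by RT-PCR plus capillary electrophoresis of 6-FAM-labelled, HpaI-cut fragments. Transfected HepG2 cells, 24 h compound exposure, endogenous NF-kB-driven cis element; gain or loss scored versus DMSO.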
# [15] = target: Oxysterols receptor LXR-alpha (Homo sapiens) (UniProt Q13133); assay: ATG_LXRa_TRANS: Attagene TRANS-FACTORIAL HepG2 Assay for human Liver X Receptor alpha (LXRa) (AID 2282980; active means hit-call score of the fitted dose curve at least 0.9, where 1 is the maximum); conditions: HepG2 Attagene TRANS reporter, LXRa transactivation
# Method in brief: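 Transient HepG2 transfectants, 24 h dosing, RT-PCR/CE mRNA reporter quantitation; gain-of-signal vs DMSO.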
# [16] = ATG_M_06_TRANS: Attagene TRANS-FACTORIAL HepG2 Assay for M06 Transcription Factor (Internal Marker) (AID 2282983; active means hit-call score of the fitted dose curve at least 0.9, where 1 is the maximum); conditions: HepG2 Attagene TRANS M06 internal marker reporter
# Method in brief: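 Measured by capillary electrophoresis of fluorescently labelled RT-PCR products, this endpoint reflects reporter mRNA in HepG2 cells harbouring exogenous NR-GAL4 reporter constructs after 24 h exposure, with DMSO as baseline.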
# [17] = BSK_3C_uPAR: BioMAP Diversity Plus: 3C Assay for Urokinase-type plasminogen activator receptor (uPAR) Biomarker Activity (AID 2282998); conditions: BioMAP 3C HUVEC, uPAR biomarker ELISA; actives raise or lower the signal
# Method in brief: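 Primary human umbilical vein endothelial cells, 3C system; surface uPAR measured by ELISA 24 h after dosing. Cytotoxicity via SRB total protein in parallel cultures; bidirectional fit against DMSO.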
# [18] = BSK_3C_VCAM1: BioMAP Diversity Plus: 3C Assay for Vascular cell adhesion molecule 1 (VCAM1) Biomarker Activity (AID 2282999); conditions: BioMAP 3C HUVEC, VCAM1 ELISA, cytokine-stimulated; actives raise or lower the signal
# Method in brief: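 Endothelial cells from human umbilical vein are treated with test chemical. At 24 h, VCAM-1 is measured by ELISA, and responses in either direction are fitted relative to DMSO.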
# Sequence of Bile acid receptor (Homo sapiens) (Q96RI1 whole entry, looked up, the tested form may be a part): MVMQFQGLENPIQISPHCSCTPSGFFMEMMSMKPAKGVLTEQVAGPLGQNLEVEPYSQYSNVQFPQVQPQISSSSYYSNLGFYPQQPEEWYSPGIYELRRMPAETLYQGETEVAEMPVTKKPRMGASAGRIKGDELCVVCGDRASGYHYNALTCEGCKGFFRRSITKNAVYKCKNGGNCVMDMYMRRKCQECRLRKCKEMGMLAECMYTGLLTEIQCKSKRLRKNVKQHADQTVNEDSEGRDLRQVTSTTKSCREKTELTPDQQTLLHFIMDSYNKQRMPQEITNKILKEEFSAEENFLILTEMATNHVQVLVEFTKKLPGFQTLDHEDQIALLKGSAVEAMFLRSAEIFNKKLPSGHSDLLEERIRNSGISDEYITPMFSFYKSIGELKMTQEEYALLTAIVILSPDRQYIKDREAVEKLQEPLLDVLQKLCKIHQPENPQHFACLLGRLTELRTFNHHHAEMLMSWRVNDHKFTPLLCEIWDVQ
# Sequence of Glucocorticoid receptor (Homo sapiens) (P04150 whole entry, looked up, the tested form may be a part): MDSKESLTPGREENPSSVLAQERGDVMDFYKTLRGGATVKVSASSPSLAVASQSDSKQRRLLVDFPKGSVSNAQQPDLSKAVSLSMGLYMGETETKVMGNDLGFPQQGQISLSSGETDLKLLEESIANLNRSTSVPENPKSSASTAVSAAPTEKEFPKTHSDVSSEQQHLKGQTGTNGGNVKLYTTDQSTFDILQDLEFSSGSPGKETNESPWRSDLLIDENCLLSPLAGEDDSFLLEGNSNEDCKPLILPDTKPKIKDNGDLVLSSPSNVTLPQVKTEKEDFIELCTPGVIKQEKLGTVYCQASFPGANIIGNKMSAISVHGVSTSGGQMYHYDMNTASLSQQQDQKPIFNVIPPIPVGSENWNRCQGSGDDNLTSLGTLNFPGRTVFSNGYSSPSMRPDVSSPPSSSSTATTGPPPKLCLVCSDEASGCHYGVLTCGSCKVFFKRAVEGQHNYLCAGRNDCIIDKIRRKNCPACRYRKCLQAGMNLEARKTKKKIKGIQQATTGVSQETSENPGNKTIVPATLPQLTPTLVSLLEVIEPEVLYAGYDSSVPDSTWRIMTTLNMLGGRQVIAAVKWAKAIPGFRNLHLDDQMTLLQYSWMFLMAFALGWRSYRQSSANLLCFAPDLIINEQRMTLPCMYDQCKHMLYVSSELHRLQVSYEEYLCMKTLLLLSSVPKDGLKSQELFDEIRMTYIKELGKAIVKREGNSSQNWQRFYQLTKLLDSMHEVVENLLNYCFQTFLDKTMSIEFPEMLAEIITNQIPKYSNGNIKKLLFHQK
# Sequence of Nuclear receptor subfamily 4 group A member 2 (Homo sapiens) (P43354 whole entry, looked up, the tested form may be a part): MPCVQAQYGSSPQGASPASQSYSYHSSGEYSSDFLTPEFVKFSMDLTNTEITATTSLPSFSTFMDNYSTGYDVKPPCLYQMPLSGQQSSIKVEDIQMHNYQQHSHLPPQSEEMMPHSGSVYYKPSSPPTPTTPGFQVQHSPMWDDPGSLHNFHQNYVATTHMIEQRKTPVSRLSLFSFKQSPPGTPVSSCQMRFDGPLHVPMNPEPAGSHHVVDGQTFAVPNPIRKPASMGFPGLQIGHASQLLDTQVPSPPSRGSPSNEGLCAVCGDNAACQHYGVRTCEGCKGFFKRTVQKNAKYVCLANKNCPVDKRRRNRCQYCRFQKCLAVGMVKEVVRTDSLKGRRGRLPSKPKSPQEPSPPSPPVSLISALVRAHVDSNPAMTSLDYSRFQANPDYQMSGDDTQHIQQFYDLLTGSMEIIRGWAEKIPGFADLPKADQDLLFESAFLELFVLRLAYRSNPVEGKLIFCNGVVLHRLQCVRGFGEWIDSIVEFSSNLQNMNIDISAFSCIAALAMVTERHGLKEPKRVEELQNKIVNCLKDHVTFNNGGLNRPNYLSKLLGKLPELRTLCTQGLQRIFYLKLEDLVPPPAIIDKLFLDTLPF
# Sequence of Oxysterols receptor LXR-beta (Homo sapiens) (P55055 whole entry, looked up, the tested form may be a part): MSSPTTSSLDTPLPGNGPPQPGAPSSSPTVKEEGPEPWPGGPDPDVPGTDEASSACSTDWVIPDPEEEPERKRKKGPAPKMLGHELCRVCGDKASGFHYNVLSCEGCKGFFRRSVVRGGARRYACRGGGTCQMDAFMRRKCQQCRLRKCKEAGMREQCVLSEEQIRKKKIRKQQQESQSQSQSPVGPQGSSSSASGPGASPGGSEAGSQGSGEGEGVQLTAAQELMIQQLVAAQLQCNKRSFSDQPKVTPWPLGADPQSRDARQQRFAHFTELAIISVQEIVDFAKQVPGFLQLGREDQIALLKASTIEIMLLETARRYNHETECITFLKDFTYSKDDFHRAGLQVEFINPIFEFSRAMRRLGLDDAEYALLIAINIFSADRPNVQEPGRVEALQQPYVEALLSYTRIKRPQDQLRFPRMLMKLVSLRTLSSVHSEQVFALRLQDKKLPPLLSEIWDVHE
# Sequence of Hepatocyte nuclear factor 4-alpha (Homo sapiens) (P41235 whole entry, looked up, the tested form may be a part): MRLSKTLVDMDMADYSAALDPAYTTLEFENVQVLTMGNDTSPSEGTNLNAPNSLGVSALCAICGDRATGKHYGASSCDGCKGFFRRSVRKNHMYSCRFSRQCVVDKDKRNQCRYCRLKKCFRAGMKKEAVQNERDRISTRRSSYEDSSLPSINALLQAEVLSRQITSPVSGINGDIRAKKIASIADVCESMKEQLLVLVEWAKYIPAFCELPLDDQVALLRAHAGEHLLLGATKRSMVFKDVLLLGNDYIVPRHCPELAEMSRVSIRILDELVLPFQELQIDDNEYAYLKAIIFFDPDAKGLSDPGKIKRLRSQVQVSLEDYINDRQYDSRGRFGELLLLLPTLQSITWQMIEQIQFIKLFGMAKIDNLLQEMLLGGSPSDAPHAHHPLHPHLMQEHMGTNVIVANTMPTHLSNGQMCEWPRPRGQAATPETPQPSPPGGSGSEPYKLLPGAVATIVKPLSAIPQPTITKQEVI
# Sequence of Myc proto-oncogene protein (Homo sapiens) (P01106 whole entry, looked up): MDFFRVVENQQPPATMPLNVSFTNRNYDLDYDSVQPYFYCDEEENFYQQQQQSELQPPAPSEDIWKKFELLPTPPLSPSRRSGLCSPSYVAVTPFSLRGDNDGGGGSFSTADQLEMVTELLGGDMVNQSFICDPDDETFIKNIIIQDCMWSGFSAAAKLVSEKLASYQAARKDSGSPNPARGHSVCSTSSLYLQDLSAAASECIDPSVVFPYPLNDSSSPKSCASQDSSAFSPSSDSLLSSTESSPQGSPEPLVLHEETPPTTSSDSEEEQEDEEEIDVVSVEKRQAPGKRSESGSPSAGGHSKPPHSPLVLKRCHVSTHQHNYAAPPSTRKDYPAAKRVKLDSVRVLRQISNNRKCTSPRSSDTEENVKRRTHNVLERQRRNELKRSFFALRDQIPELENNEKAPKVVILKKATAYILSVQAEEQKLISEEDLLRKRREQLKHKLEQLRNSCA
# Sequence of Oxysterols receptor LXR-alpha (Homo sapiens) (Q13133 whole entry, looked up): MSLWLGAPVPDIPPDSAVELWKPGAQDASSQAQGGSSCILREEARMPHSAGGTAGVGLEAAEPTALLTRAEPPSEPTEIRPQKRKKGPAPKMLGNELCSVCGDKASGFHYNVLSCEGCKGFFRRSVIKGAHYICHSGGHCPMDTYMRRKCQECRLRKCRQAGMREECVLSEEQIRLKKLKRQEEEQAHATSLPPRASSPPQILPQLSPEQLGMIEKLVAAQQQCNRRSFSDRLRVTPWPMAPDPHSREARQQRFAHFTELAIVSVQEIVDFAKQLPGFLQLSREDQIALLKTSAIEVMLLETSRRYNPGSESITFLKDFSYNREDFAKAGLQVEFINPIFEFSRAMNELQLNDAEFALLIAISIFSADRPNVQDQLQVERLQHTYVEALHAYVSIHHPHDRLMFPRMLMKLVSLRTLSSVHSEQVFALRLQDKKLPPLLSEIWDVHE
# Sequence of Nuclear respiratory factor 1 (Homo sapiens) (Q16656 whole entry, looked up): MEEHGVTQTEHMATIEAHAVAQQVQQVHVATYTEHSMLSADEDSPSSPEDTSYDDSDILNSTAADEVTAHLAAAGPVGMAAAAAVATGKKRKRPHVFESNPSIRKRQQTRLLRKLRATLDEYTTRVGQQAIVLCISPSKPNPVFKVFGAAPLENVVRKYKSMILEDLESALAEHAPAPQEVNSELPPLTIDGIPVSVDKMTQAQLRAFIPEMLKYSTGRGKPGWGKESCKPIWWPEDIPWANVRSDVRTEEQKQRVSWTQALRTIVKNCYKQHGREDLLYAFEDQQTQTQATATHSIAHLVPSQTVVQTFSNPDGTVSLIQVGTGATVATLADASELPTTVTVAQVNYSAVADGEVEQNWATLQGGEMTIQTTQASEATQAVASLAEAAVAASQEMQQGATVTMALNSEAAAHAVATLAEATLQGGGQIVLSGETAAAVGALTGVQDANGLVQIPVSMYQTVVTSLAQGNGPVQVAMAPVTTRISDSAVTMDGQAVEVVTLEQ
# Sequence of Cellular tumor antigen p53 (Homo sapiens) (P04637 whole entry, looked up): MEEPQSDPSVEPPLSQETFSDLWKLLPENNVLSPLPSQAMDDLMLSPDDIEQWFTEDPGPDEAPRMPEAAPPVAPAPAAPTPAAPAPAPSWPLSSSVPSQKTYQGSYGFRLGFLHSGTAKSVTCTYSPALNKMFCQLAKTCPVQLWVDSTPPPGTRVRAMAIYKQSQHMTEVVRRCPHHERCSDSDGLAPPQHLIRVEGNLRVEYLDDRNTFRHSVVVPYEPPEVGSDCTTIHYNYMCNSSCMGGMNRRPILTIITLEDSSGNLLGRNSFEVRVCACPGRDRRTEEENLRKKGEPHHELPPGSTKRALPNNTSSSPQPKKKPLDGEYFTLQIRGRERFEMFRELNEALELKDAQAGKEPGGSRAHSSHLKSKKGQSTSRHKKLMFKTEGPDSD
smiles,measurement,setting,value
CCC(=O)OC(C)(C)C1CC=C(C)CC1 (configuration not stated),outcome,[1],inactive
same,outcome,[2],inactive
same,outcome,[3],inactive
same,outcome,[4],inactive
same,outcome,[5],inactive
same,outcome,[6],inactive
same,outcome,[7],inactive
same,outcome,[8],inactive
same,AC50,[9],127 µM (active)
same,outcome,[10],inactive
same,outcome,[11],inactive
CCCCCC1CCC(=O)O1 (configuration not stated),outcome,[12],inactive
same,outcome,[13],inactive
same,outcome,[5],inactive
same,outcome,[6],inactive
same,outcome,[7],inactive
same,outcome,[8],inactive
same,outcome,[14],inactive
same,outcome,[9],inactive
same,outcome,[10],inactive
same,outcome,[11],inactive
C=CCOCC(O)CO (configuration not stated),outcome,[1],inactive
same,outcome,[15],inactive
same,outcome,[3],inactive
same,outcome,[16],inactive
same,AC50,[5],152 µM (active)
same,outcome,[6],inactive
same,outcome,[7],inactive
same,AC50,[8],137 µM (active)
same,outcome,[9],inactive
same,outcome,[10],inactive
same,outcome,[11],inactive
c1ccc2c(c1)-c1ccc3ccc4cccc5cc-2c1c3c45,outcome,[1],inactive
same,outcome,[15],inactive
same,outcome,[2],inactive
same,outcome,[4],inactive
same,outcome,[13],inactive
same,outcome,[5],inactive
same,outcome,[6],inactive
same,outcome,[7],inactive
same,outcome,[8],inactive
same,outcome,[14],inactive
same,AC50,[9],0.205 µM (active)
same,outcome,[10],inactive
same,outcome,[11],inactive
same,AC50,[17],0.667 µM (active)
same,outcome,[18],inactive
CC(CCO)CC(C)(C)C (configuration not stated),outcome,[12],inactive
same,outcome,[16],inactive
same,outcome,[4],inactive
same,outcome,[5],inactive
same,outcome,[6],inactive
same,outcome,[7],inactive
same,outcome,[8],inactive
same,outcome,[14],inactive
same,outcome,[9],inactive
same,outcome,[10],inactive
same,outcome,[11],inactive
CCCCCCC(O)CCOC(C)=O (configuration not stated),outcome,[1],inactive
same,outcome,[3],inactive
same,outcome,[16],inactive
same,outcome,[5],inactive
same,outcome,[6],inactive
same,outcome,[7],inactive
same,outcome,[8],inactive
same,outcome,[14],inactive
same,outcome,[9],inactive
same,outcome,[10],inactive
same,outcome,[11],inactive
CC(C)(C)c1ccc(S)cc1,outcome,[12],inactive
same,outcome,[16],inactive
same,outcome,[4],inactive
same,outcome,[5],inactive
same,outcome,[6],inactive
same,outcome,[7],inactive
same,outcome,[8],inactive
same,AC50,[9],16.1 µM (active)
same,outcome,[10],inactive
same,outcome,[11],inactive
NC(=O)c1c(Cl)cccc1Cl,outcome,[1],inactive
same,outcome,[3],inactive
same,outcome,[6],inactive
same,outcome,[7],inactive
same,outcome,[8],inactive
same,outcome,[14],inactive
same,outcome,[9],inactive
same,outcome,[10],inactive
same,outcome,[17],inactive
same,outcome,[18],inactive
CCC(=O)OCC=Cc1ccccc1,outcome,[1],inactive
same,outcome,[2],inactive
same,outcome,[3],inactive
same,outcome,[16],inactive
same,outcome,[4],inactive
same,outcome,[5],inactive
same,outcome,[6],inactive
same,outcome,[7],inactive
same,outcome,[8],inactive
same,outcome,[14],inactive
same,AC50,[9],36.3 µM (active)
same,outcome,[10],inactive
same,outcome,[11],inactive
same,AC50,[17],20 µM (active)
same,outcome,[18],inactive
N#CCCNCCC#N,outcome,[15],inactive
same,outcome,[2],inactive
same,outcome,[3],inactive
same,outcome,[16],inactive
same,outcome,[4],inactive
same,outcome,[6],inactive
same,outcome,[7],inactive
same,outcome,[8],inactive
same,outcome,[9],inactive
same,outcome,[10],inactive
CCn1cc(C(=O)O)c(=O)c2ccc(C)nc21,outcome,[1],inactive
same,outcome,[16],inactive
same,outcome,[4],inactive
same,outcome,[6],inactive
same,outcome,[7],inactive
same,outcome,[8],inactive
same,outcome,[14],inactive
same,outcome,[9],inactive
same,outcome,[10],inactive
same,outcome,[17],inactive
same,outcome,[18],inactive
C1=COCCC1,outcome,[12],inactive
same,outcome,[16],inactive
same,outcome,[4],inactive
same,outcome,[13],inactive
same,outcome,[5],inactive
same,outcome,[6],inactive
same,outcome,[7],inactive
same,outcome,[8],inactive
same,outcome,[14],inactive
same,outcome,[9],inactive
same,outcome,[10],inactive
same,outcome,[11],inactive
